Assay results from PubChem BioAssay AID1376 (SRMLSC, 2008).
The campaign covered roughly 220,000 compounds. About 530 (0.24%) were called active. This is one part of a sample in which actives are shown more often than they occur. No stated cut-off is given here; in the data, active means inhibition above about 13%; inconclusive means no clear call, values can overlap the other calls; inactive means below that. Potency and affinity values are given separately.

The compounds below were run against Bifunctional protein GlmU (Mycobacterium tuberculosis (strain ATCC 25618 / H37Rv)) (UniProt P9WMN3) (assay: inhibition of mycobacterial GlmU enzyme – biochemical, glucosamine-1-phosphate acetyltransferase (AID 1376;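 further: 0% = complete reaction with vehicle and 100% = reaction without substrate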)). Conditions: M. tuberculosis GlmU acetyltransferase enzyme assay; active compounds read high;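 tested at 30 µM in the primary screen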.
Chain of Bifunctional protein GlmU (Mycobacterium tuberculosis (strain ATCC 25618 / H37Rv)) (P9WMN3 whole entry, looked up): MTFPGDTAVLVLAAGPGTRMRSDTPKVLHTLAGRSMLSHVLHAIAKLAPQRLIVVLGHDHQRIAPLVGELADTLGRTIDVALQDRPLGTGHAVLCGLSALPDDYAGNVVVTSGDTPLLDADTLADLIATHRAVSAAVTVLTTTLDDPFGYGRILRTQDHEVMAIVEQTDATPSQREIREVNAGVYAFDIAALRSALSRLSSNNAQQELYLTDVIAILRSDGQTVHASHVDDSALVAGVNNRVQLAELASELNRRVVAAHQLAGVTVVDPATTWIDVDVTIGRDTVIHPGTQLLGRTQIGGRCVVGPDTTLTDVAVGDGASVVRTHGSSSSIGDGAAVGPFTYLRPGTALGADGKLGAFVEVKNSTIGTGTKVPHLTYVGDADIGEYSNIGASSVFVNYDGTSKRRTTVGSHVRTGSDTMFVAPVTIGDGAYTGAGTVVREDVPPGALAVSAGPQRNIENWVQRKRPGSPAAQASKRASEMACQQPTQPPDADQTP
`O=C1CCC(=O)N1CNc1ccc(Oc2ccccc2)cc1` was tested, and the inhibition was 4.2% (inactive). For `O=C(CSc1ccc(-c2ccccn2)nn1)NC1CCCCC1`, the inhibition was -1.08% (inactive). For `Cn1c(COc2ccccc2)nnc1SCC(=O)Nc1ccc(S(N)(=O)=O)cc1`, the inhibition was 1.92% (inactive). With `O=C(CSc1ccc(Cl)cc1)NN=C1CCCCCC1` the inhibition was 0.28% (inactive). For `COC(=O)CN(c1nc(C)c(Br)c(OC)n1)S(=O)(=O)c1ccc(C)cc1`, the inhibition was 1.24% (inactive). `CCOC(=O)CN1C(=O)S/C(=C/c2ccc(O)c([N+](=O)[O-])c2)C1=O` was tested, and the inhibition was 6.11% (inactive). With `O=C(Nc1ccc(O)cc1C(=O)O)c1ccc2c(c1)C(=O)N(Cc1ccco1)C2=O` the inhibition was 4.38% (inactive). In the case of `Cc1cccc2cc(/C=N/NC(=O)[C@H]3C[C@@H]3c3ccccc3)c(Cl)nc12`, the inhibition is reported as -1.46% (inactive). In the case of `Cc1ccc(CN2C(=O)N/C(=C\c3cccn3-c3cccc(C(=O)O)c3)C2=O)cc1`, the inhibition is reported as 7.01% (inactive). In the case of `COC(=O)Cc1ccc(NC(=S)NCCCO)cc1`, the inhibition is reported as 13.5% (active). For `CC(=O)N1CCC(=NNC(=O)CSc2cc(C)c(Br)cc2C)CC1`, the inhibition was -1.13% (inactive). With `CCCSc1nc2c(c(=O)[nH]c(=O)n2C)n1CC(O)COc1ccccc1` (stereo unspecified) the inhibition was 14.1% (active). `COc1cccc(N2CCN(C(=O)NC3CCCCC3)CC2)c1` was tested, and the inhibition was -5.07% (inactive). With `COc1cc2cccc(OC)c(=O)c2c(O)c1OC` the inhibition was -3.83% (inactive). `COc1cccc(C(=O)CSc2nnc(-c3cccs3)o2)c1` was tested, and the inhibition was 4.7% (inactive). With `COc1ccc(C(Nc2ccc(S(=O)(=O)NCC3CCCO3)cc2)C(=O)NC(C)(C)C)cc1OC` (stereo unspecified) the inhibition was -2.66% (inactive). With `COc1ccccc1N1CCN(CCN2C(=O)CC(=C3c4ccccc4-c4ccccc43)C2=O)CC1` the inhibition was 4.68% (inactive). `Cc1cccc(C)c1NS(=O)(=O)c1ccc2c(c1)NC(=O)CO2` was tested, and the inhibition was 7.49% (inactive). With `CC(=O)Nc1ccc(/C(C)=N/NC(=O)c2ccncc2)cc1` the inhibition was 1.93% (inactive). `O=C(Cc1ccccc1[N+](=O)[O-])NCc1ccc2c(c1)OCO2` was tested, and the inhibition was 14% (active). For `COc1ccc(O)c(/C=N/Nc2nc3ccccc3[nH]2)c1`, the inhibition was 1.12% (inactive). In the case of `N#Cc1cc(N)ccc1-n1cccc1`, the inhibition is reported as 13.7% (active). `CC(=O)NNC(=O)c1cc2sccc2s1` was tested, and the inhibition was 0.49% (inactive). In the case of `Nc1ccc(Cc2ccc(N)c(O)c2)cc1O`, the inhibition is reported as 13.4% (active). For `CCOc1cc(/C=N/N=C2/NC(=O)C(CC(=O)O)S2)ccc1OS(=O)(=O)c1ccc(C)cc1` (stereo unspecified), the inhibition was 13.1% (active). With `CCCCOC(=O)CSc1nc2ccccc2o1` the inhibition was 6.41% (inactive). For `O=C1CN=C(c2ccc(Br)cc2)c2oc3ccccc3c2N1`, the inhibition was 14.2% (active). `COc1ccc(NC(=O)C(CCS(C)(=O)=O)NC(C)=O)cc1` (stereo unspecified) was tested, and the inhibition was 18.3% (active). For `Clc1ccc(-c2nnc(CSc3nnc(-c4cccs4)n3Cc3ccccc3)o2)cc1`, the inhibition was -1.83% (inactive). `NC(=O)c1ccccc1NC(=O)Nc1cccc2ccccc12` was tested, and the inhibition was -1.2% (inactive). For `CSc1ccc(CNc2nnnn2C)cc1`, the inhibition was -1.37% (inactive). `Cc1ccccc1Nc1nc(N)nc(COC(=O)c2ccccc2)n1` was tested, and the inhibition was 6.9% (inactive). With `O=C(N/N=C/C=C/c1ccco1)/C(=C/c1ccccc1)NC(=O)c1ccccc1` the inhibition was 3.94% (inactive). With `Cc1cc(/C=N/NC(=O)c2cccc([N+](=O)[O-])c2)c(C)n1-c1ccccc1` the inhibition was -3.02% (inactive). In the case of `O=C(NCc1ccc(C(=O)N2CCC3(CC2)OCCO3)cc1)c1cccc(Br)c1`, the inhibition is reported as 1.96% (inactive). For `CCOC(=O)CSc1nc(C)c(C(C)=O)cc1C(N)=O`, the inhibition was 1.16% (inactive). For `COc1cc(/C=N/NC(=O)c2ccc(F)cc2)ccc1OC(=O)c1ccco1`, the inhibition was 1.03% (inactive). For `O=C(NCC1(N2CCCCC2)CCCCC1)c1ccc(S(=O)(=O)N2CCCC2)cc1`, the inhibition was 7.41% (inactive). With `Cc1nc(Nc2ccccc2)sc1C(=O)Nc1ccccc1` the inhibition was 2.24% (inactive). `O=C(c1ccc2c(c1)OCCO2)N1CCN(Cc2ccccc2)CC1` was tested, and the inhibition was 0.55% (inactive). In the case of `CCN(CC(=O)Nc1ccc(OC(F)F)cc1)C1CCCCC1`, the inhibition is reported as 2.82% (inactive). For `O=S(=O)(O)c1cccc(N=Nc2c(O)ccc3ccccc23)c1`, the inhibition was 3.89% (inactive). With `CSc1nc(Cl)cc(N2CCOCC2)n1` the inhibition was 3.3% (inactive). For `O=C(/C=C\c1ccco1)Oc1cccc2cccnc12`, the inhibition was 0.86% (inactive). With `COc1ccc(NC(=O)/C(Cl)=C(/Cl)S(=O)Cc2ccc(C)cc2)cn1` (stereo unspecified) the inhibition was 7.38% (inactive). `Cc1cc(C)c2c(=O)n(CC(=O)N3CCC(N4CCCCC4)CC3)sc2n1` was tested, and the inhibition was -2.82% (inactive). In the case of `COc1nc(OC)nc(Oc2ccc(Cl)cc2[N+](=O)[O-])n1`, the inhibition is reported as -2.5% (inactive). With `Cc1ccc(CN2C(=O)N/C(=C/c3ccc(-c4ccc(C(=O)O)cc4)o3)C2=O)cc1` the inhibition was 4.7% (inactive). For `Cc1cc(-c2ccccc2C(=O)NCc2ccccc2)on1`, the inhibition was 2.22% (inactive). `COc1cc(CNCCN(C)C)c(Br)cc1OCC(=O)NCc1ccccc1` was tested, and the inhibition was -1.96% (inactive). For `CNc1nc(C)nc(-n2nc(C)cc2C)n1`, the inhibition was 13.6% (active). `Cc1ccc([N+](=O)[O-])cc1N=Nc1c(-c2ccc([N+](=O)[O-])cc2)[nH]n(C(N)=S)c1=O` was tested, and the inhibition was 0.14% (inactive). In the case of `Cc1nonc1C(=O)N/N=C/c1cccc(O)c1`, the inhibition is reported as -5.8% (inactive). For `CCSC1=NCCN1C(=O)c1c(-c2ccccc2Cl)noc1C`, the inhibition was 4.4% (inactive). In the case of `O=C(O)C(c1ccccc1)c1ccccc1`, the inhibition is reported as 4.26% (inactive). With `CC(C)CCNc1nnnc2c1sc1nc(N3CCOCC3)c3c(c12)CC(C)(C)SC3` the inhibition was 2.31% (inactive). For `CCN(c1ccccc1)S(=O)(=O)c1ccc(OC)c(NC(=O)CN(C)C)c1`, the inhibition was -3.46% (inactive). `CCN(CC)S(=O)(=O)c1ccc(N2CCOCC2)c(NC(=O)Cc2ccccc2)c1` was tested, and the inhibition was -0.9% (inactive). For `CN(C)c1ncc(S(=O)(=O)c2ccc(Cl)cc2)c(-c2ccccc2)n1`, the inhibition was -0.58% (inactive). In the case of `CN(C)S(=O)(=O)c1ccc(C(=O)NCc2ccco2)cc1`, the inhibition is reported as 7.54% (inactive). For `O=C(O)c1cc(-c2ccccc2)nc2nc(N3CCCCC3)sc12`, the inhibition was -4.63% (inactive).
